# From PubChem BioAssay AID1463 (National Center for Advancing Translational Sciences (NCATS), 2008)
# The whole screen tested about 280,000 compounds, of which about 2,600 (0.93%) were called active. Where a call stands in place of a potency, no number is given. Another 8% or so got no clear call; they are omitted. Calls come from the whole dose curve; as a rule, active = well fitted curve in the direction sought with a large enough effect; inconclusive = small, poorly fitted or top-dose-only effect; inactive = flat fitted curve, though single readings scatter. Only a selection was taken, and actives are over-represented in it overall.
# Assay: Counterscreen qHTS for Inhibitors of Tau Fibril Formation, Fluorescence Polarization; note: nearly all actives have a fitted effect of over 55% in size
# Details: tau K18 P301L Alexa594 fluorescence, heparin fibrillization; series mostly up to 57.7 µM
# In short: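 Human tau K18 P301L (15 uM unlabeled, 0.24 uM Alexa 594-labeled) in 100 mM sodium acetate pH 7 with 20 uM heparin, 6 hr at 37 C. ThT 30 uM added, 1 hr ambient; Alexa 594 FP and total fluorescence read at 555/632 nm.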
# Potency is the fitted concentration of half-maximal effect; tags give direction and shape of the fitted curve or compound fluorescence and quenching.
row,Compound,Potency
1,COc1ccc(NC(=O)CCN2C(=O)/C(=C/c3ccc4c(c3)OCO4)SC2=S)cc1,inactive
2,N#C/C(=C/c1ccc(-c2ccccc2[N+](=O)[O-])o1)C(=O)NCCN1CCCCC1,inactive
3,CN1C(=O)C(CC(=O)Nc2ccccc2)S/C1=N/c1nccs1 (stereo unspecified),inactive
4,COc1ccc(CCNC(=O)c2ccc(CSCc3ccc(C)cc3)o2)cc1OC,inactive
5,COc1ccccc1/C=C/c1nc(C#N)c(NC(C)c2ccccc2)o1 (stereo unspecified),11.2 µM [quencher] (active)
6,CCc1ccc(S(=O)(=O)Nc2cc3c(C(=O)OCc4ccccc4)c(C)oc3c3ccccc23)cc1,inactive
7,CCSc1ncnc2c(C#N)c3n(c12)CCCCC3,inactive
8,Cc1ccc(C2c3[nH]c4ccccc4c3CCN2C(=O)c2cccc(C)c2)cc1 (stereo unspecified),inactive
9,CCCCn1c(CNC(=O)C23CC4CC(CC(C4)C2)C3)nnc1SCC(=O)Nc1ccc(C)cc1,inactive
10,CCOc1ccc(CNC(=O)Cn2cc3c(n2)-c2c(oc(C(=O)N4CCCC4)c2C)CC3)cc1,inactive
11,Cc1ccc(Nc2ccccc2N)cc1,inactive
12,Cc1ccc(C(=O)NCCSc2c(C)[nH]c3ccccc23)cc1C,12.6 µM [quencher] (active)
13,CCC(=O)Nc1cccc(C(=O)OCc2cc(=O)n3nc(CC)sc3n2)c1,inactive
14,Cc1cccc(CCNC(=O)c2ccc3c(c2)nc2n3CCC(C)C2)c1 (stereo unspecified),inactive
15,COc1ccc(C)cc1NC(=O)NCc1ccccn1,inactive
16,O=C(CN1C(=O)COc2ccc(S(=O)(=O)N3CCOCC3)cc21)N1CCN(c2cccc(Cl)c2)CC1,inactive
17,CC(=O)Nc1cccc(/C(C)=N/NC(=O)c2ccccc2Cl)c1,inactive
18,c1cnc(Nc2nc(-c3ccc4ccccc4c3)cs2)nc1,inactive
19,CCSc1nc(-c2ccc(OC)cc2)cc(-c2ccc(OC)cc2)c1C#N,inactive
20,COc1ccc(/C=N/Nc2ncnc3sc4c(c23)CCCC4)cc1O,14.1 µM [quencher] (active)
21,COc1cc(/C=N\Nc2nc(-c3cccs3)c(NC(C)=O)s2)ccc1O,17.8 µM [quencher] (active)
22,CC(C)(C)c1ccc(NC(=O)NCc2ccco2)cc1,inactive
23,CCn1cc(NC(=O)Nc2ccc(OC)c(OC)c2)c(C(N)=O)n1,inactive
24,CCOC(=O)C1=C(C)N=C2c3ccccc3C(=O)C2C1c1ccc(Br)cc1 (stereo unspecified),11.2 µM [quencher] (active)
25,NS(=O)(=O)c1ccc(CCNC(=O)Nc2ccc(Cl)cc2)cc1,inactive
26,CCOC(=O)c1cccc(NC(=O)Cn2cnc3nc4c(cc3c2=O)CCCC4)c1,inactive

row,Compound,Potency
1,Cc1ccc2c(=O)c(C(=O)c3ccc(Cl)cc3)cn(CC(=O)NC3CCCCC3)c2n1,inactive
2,COc1ccc2nc(Nc3nc(-c4cc5ccccc5oc4=O)cs3)sc2c1,inactive
3,COc1ccc(NC(=O)Nc2cccc(-c3noc(C)n3)c2)cc1,inactive
4,Cc1c(C(=O)Nc2cccc(Cl)c2)oc2ccc(S(=O)(=O)N3CCOCC3)cc12,inactive
5,CC1CCC(N2CC(=O)N(CCC3=CCCCC3)C(c3ccc(F)cc3)C2=O)CC1 (stereo unspecified),inactive
6,Cc1ccc(C(=O)Nc2c(C(=O)NC(C)(C)C)oc3ccccc23)cc1,inactive
7,COc1ccccc1CC(=O)Nc1ccc([N+](=O)[O-])cc1OC,inactive
8,COc1ccc(NC(=O)c2ccc3nc(C(C)C)oc3c2)cc1OC,inactive
9,Cc1ccc(-c2csc(-c3c[nH]c4ccccc34)n2)cc1,7.08 µM [quencher] (active)
10,CCOc1ccccc1NC(=O)CN1CCCN(Cc2cccc(Cl)c2)S1(=O)=O,inactive
11,Fc1cc(F)c2nc(Nc3nc4c(F)cccc4s3)sc2c1,inactive
12,CC(CCCc1ccccc1)NC(=O)c1nn(-c2ccc(Cl)cc2)nc1CO (stereo unspecified),inactive
13,CCOC(=O)Cc1csc(NC(=O)Nc2ccccc2)n1,inactive
14,COc1ccc(Nc2ncnc3sc(-c4ccccc4)cc23)c(OC)c1,14.1 µM [quencher] (active)
15,Cc1cc(O)ccc1-c1cnc2ccccc2n1,inactive
16,O=[N+]([O-])c1ccc(N/N=C/c2ccccc2)cc1,8.91 µM [quencher] (active)
17,COc1ccccc1NC(=O)CSC1=Nc2ccccc2C2=NC(CC(=O)NCc3cccs3)C(=O)N12 (stereo unspecified),inactive
18,O=C(Cn1cc(/C=N/NC(=O)c2cccc(C(F)(F)F)c2)c2ccccc21)Nc1ccc(F)cc1,8.91 µM [quencher] (active)
19,COc1ccc(Cl)cc1N(C)C(=O)c1cc2c(=O)oc3ccc(C)cc3c2s1,inactive
20,CCN(CC)C(=O)CSc1nc2cc3c(cc2c(=O)n1CCCC(=O)NCc1ccc2c(c1)OCO2)OCO3,inactive
21,COc1cc(OC)c(OC)cc1/C=C/c1nc2ccccc2c(=O)n1-c1ccc(Br)c(C)c1,inactive
22,COc1ccc2nc(NC(=O)[C@@H]3CCCN3C(=O)c3cccs3)sc2c1,inactive
23,CCOC(=O)c1ccc(NC(=O)CCn2cnnn2)cc1,inactive
24,CCN(CCCNC(=O)c1cc2cc3cc(OC)ccc3nc2s1)c1ccccc1,4.47 µM [quencher] (active)
25,Cc1cccc(C(=O)N2c3nc(-c4ccco4)nn3C3(CCCCC3)[C@@H]3CCCC[C@@H]32)c1,inactive
